Where “and” joins values, the source holds several entries; their conditions need not be identical. Equal values may be shown once. Results filed as inconclusive are left out. More than one record can exist for a structure, and the calls need not agree. Calls of active or inactive are those of the source. Unless noted, calls come from the whole dose curve; as a rule, active = well fitted curve in the direction sought with a large enough effect in the repeat runs; inconclusive = weak or mixed curves; inactive = no such curve, though single readings can be large; an effect the other way counts as inactive or inconclusive. Starred links: 1 amine or outer side, 2 acyl side, 3 side chain; linkers in the order of their positions; H or OH if unused. Positions of bridges follow the written chain, without caps; N, C: chain ends. Non-standard residues stand in square brackets, D forms with d. Residues, ends and D or L forms follow the SMILES beside them. Chains are numbered I, II in the order given. Actinocin(9to1) = Cc1c2oc3c(C)ccc(C(=O)[*:1])c3nc-2c(C(=O)[*:2])c(N)c1=O; NMeV = CN[C@H](C(=O)O)C(C)C; Sar = CNCC(=O)O

Experiment [1] can be described thus: qHTS assay to identify small molecule antagonists of the vitamin D receptor (VDR) signaling pathway - cell viability counter screen (AID 743225). Note: nearly all actives have a fitted effect of over 50% in size. Note: potency is the fitted concentration of half-maximal effect. The essentials:
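VDR-bla HEK 293T cells, 4 h pre-incubation at 37C, then compound plus 1-alpha,25-dihydroxyvitamin D3 (3 nM final) for 16 h. After the beta-lactamase FRET read, CellTiter-Glo was added to the same wells; luminescence after 30 min at room temperature.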
In general terms: In qHTS, concentration-response curves come from the screen itself.

A short description of experiment [2]: qHTS assay to identify small molecule agonists of the NFkB signaling pathway - cell viability counter screen (AID 1159515; calls by dose curve; note: nearly all actives have a fitted effect of over 55% in size; note: potency is the fitted concentration of half-maximal effect). The essentials: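 5 hr compound treatment of NFkB-bla ME-180 cells (2,000/well, seeded overnight beforehand), followed by reporter substrate for 1.5 hr. CellTiter-Glo added afterward; luminescence after 30 min RT.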
Experiment [3] can be described thus: qHTS assay to identify small molecule agonists of the endoplasmic reticulum stress response signaling pathway - cell viability counter screen (AID 1159517; calls by dose curve; note: nearly all actives have a fitted effect of over 50% in size; note: potency is the fitted concentration of half-maximal effect). The essentials: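 ESRE-bla HeLa cells, 1,500 per well, seeded overnight then treated with compounds for 5 hr at 37 C. After the beta-lactamase read, viability in the same wells is measured by CellTiter-Glo luminescence after 30 min at room temperature.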

Experiment [4] is described as follows: qHTS assay to identify small molecule antagonists of the retinoid-related orphan receptor gamma (ROR-gamma) signaling pathway - cell viability counter screen (AID 1159520). Note: nearly all actives have a fitted effect of over 50% in size. Note: potency is the fitted concentration of half-maximal effect. The essentials: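 Tet-on ROR gamma CHO cells were given compounds for 2 hr, then doxycycline hyclate at 1 uM final, and incubated 16 hr at 37 C. Viability was measured as ATP content by CellTiter-Glo luminescence.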

For experiment [5], the target named is Nuclear receptor ROR-gamma (Homo sapiens) (UniProt P51449). The experiment is described as follows: qHTS assay to identify small molecule antagonists of the retinoid-related orphan receptor gamma (ROR-gamma) signaling pathway (AID 1159521; note: nearly all actives have a fitted effect of over 50% in size; note: potency is the fitted concentration of half-maximal effect). In short, it runs like this:
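Tet-on RORγ CHO cells carrying a ROR response element–luciferase reporter were pretreated with compounds for 2 h, then induced with 1 uM (final) doxycycline hyclate for 16 h at 37 C. Antagonism was read as decreased ONE-Glo luminescence.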

Experiment [6] is described as follows: qHTS assay to identify small molecule agonists of the AP-1 signaling pathway - cell viability counter screen (AID 1159525; calls by dose curve; note: nearly all actives have a fitted effect of over 55% in size; note: potency is the fitted concentration of half-maximal effect). The essentials: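 AP-1-bla ME-180 cells in Opti-MEM with 0.5% dialyzed FBS, compound exposure 5 h at 37 C in 15-point titration. Viability read in the same wells as ATP content by CellTiter-Glo luminescence, normalised to tetra-n-octylammonium bromide and DMSO controls.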

The nature of experiment [7]: qHTS assay to identify small molecule agonists of the AP-1 signaling pathway (AID 1159526; calls by dose curve).
Experiment [8] concerns the target Retinoic acid receptor RXR-alpha (Homo sapiens) (UniProt P19793). The experiment is described as follows: qHTS assay to identify small molecule agonists of the RXR signaling pathway (AID 1159527; calls by dose curve; note: nearly all actives have a fitted effect of over 35% in size; note: potency is the fitted concentration of half-maximal effect). In short, it runs like this:
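GeneBLAzer RXR-alpha-UAS-bla HEK 293T cells in medium with 2% charcoal-stripped FBS, pre-incubated 5 hr at 37 C, then exposed to compounds 16 hr. Beta-lactamase reporter read by FRET substrate, 2 hr room temperature, 460/530 nm emission.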

Experiment [9] is described as follows: qHTS assay to identify small molecule agonists of the RXR signaling pathway - cell viability counter screen (AID 1159529). Note: nearly all actives have a fitted effect of over 50% in size. Note: potency is the fitted concentration of half-maximal effect. In short, it runs like this:
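RXR-alpha-UAS-bla HEK 293T cells in medium with 2% charcoal-stripped FBS were preincubated 5 hr, then exposed to compounds for 16 hr at 37 C. Viability was read as CellTiter-Glo luminescence after 30 min at room temperature.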

Experiment [10] in a line: qHTS assay to identify small molecule agonists of the endoplasmic reticulum stress response signaling pathway (AID 1159516; active = well fitted activation curve with a large enough effect in the signal ratio in the repeat runs, not every such curve was filed as active; the % refers to the signal ratio). In short, it runs like this: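 Reporter HeLa cells (ESRE-beta-lactamase) underwent 5 hr compound incubation at 37 C and 5% CO2 in quantitative HTS format. Detection followed 2 hr of FRET substrate loading at room temperature.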

Sequence of Retinoic acid receptor RXR-alpha (Homo sapiens) (P19793 whole entry, looked up): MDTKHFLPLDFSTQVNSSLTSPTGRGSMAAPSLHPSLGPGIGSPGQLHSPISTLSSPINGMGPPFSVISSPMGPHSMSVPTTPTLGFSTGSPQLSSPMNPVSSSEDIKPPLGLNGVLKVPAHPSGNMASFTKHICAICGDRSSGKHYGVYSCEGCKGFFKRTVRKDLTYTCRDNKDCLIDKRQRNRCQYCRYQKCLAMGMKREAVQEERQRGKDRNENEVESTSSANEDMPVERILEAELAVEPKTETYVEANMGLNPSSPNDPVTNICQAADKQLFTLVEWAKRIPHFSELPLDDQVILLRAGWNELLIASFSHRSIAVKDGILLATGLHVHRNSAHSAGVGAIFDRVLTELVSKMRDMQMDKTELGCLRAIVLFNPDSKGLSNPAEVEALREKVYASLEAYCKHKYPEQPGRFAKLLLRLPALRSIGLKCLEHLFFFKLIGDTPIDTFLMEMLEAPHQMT

Take `Cc1cccc2n[nH]nc12`: the Potency entry in experiment [1], in experiment [2], in experiment [3], in [4], in experiment [5] and in [6] was “inactive” in each case. Moreover, the Potency entry in experiment [7] and in experiment [8] was “inactive” throughout.
`CC(C)(C)c1ccc(O)c(C(C)(C)C)c1`: the Potency in experiment [1] is 24.4 µM (active) and 43.6 µM (active); in [2], 48.8 µM (active) and 49 µM (active); in [3], 54.7 µM (active) and 49 µM (active); in experiment [4], 54.3 µM (active); in [5], 43.1 µM (active) and inactive; in [6] it was 34.5 µM (active). The Potency in experiment [9] is 21.8 µM (active) and 24.5 µM (active).
In the case of `CCCCCCCCCCCCCC[P+](CCCC)(CCCC)CCCC`, the Potency in experiment [1] is 6.88 µM (active) and 7.76 µM (active); in experiment [2], 34.5 µM (active) and 21.9 µM (active); in [3] it was 13.7 µM (active) and 15.5 µM (active); in experiment [4], 13.6 µM (active) and 10.9 µM (active); in experiment [5] it was 3.05 µM (active) and 4.86 µM (active); in experiment [6] it was 17.3 µM (active) and 21.9 µM (active). The Potency in experiment [9] is 6.13 µM (active) and 11 µM (active).
As for `CC(COc1ccccc1)N(CCCl)Cc1ccccc1` (stereo not drawn), the Potency entry in [1], in experiment [2], in [3] and in [8] was “inactive” each time. The Potency in experiment [4] was 49.1 µM (active) and 54.5 µM (active) and 29.8 µM (active); in [5], 49.1 µM (active) and inactive.
Regarding `CCOc1ccc2c(c1)C(C)=CC(C)(C)N2`, the Potency result in experiment [1], in experiment [2], in [3], in [4] and in [5] was “inactive” in each case.
Take `Cc1c(O)cccc1C(=O)N[C@@H](CSc1ccccc1)[C@H](O)CN1C[C@H]2CCCC[C@H]2C[C@H]1C(=O)NC(C)(C)C`: the Potency in experiment [1] is 23.9 µM (active) and 21.3 µM (active); in experiment [5], 23.7 µM (active) and 9.44 µM (active). The Potency result in [2], in experiment [3], in experiment [6] and in [7] was “inactive” each time.
For the compound `CCN(CC)CCOc1ccc(/C(=C(\Cl)c2ccccc2)c2ccccc2)cc1`, the Potency in [1] was 22.3 µM (active) and 21.3 µM (active); in experiment [2], 44.6 µM (active) and 23.9 µM (active); in [4], 31.3 µM (active); in [5] it was 19.7 µM (active) and 26.6 µM (active); in experiment [6], 17.7 µM (active).
As for `Cc1c2oc3c(C)ccc(C(=O)N[C@@H]4C(=O)N[C@H](C(C)C)C(=O)N5CCC[C@H]5C(=O)N(C)CC(=O)N(C)[C@@H](C(C)C)C(=O)O[C@@H]4C)c3nc-2c(C(=O)N[C@@H]2C(=O)N[C@H](C(C)C)C(=O)N3CCC[C@H]3C(=O)N(C)CC(=O)N(C)[C@@H](C(C)C)C(=O)O[C@@H]2C)c(N)c1=O` (I: T[dV]P[Sar][NMeV] / II: T[dV]P[Sar][NMeV]; ester I:1-I:C, II:1-II:C; linker I:N-II:N via Actinocin(9to1)), the Potency result in experiment [1], in experiment [2] and in [6] was “inactive” throughout. Also, the Potency in experiment [3] was 26.8 nM (active) and 107 nM (active); in experiment [4], 59.4 nM (active) and 59.6 nM (active); in experiment [5], 29.8 nM (active) and 188 nM (active).
Consider `Cc1cc(C2(c3cc(C)c(O)cc3C)OS(=O)(=O)c3ccccc32)c(C)cc1O`, for which the Potency result in experiment [1], in [2], in experiment [4], in experiment [5], in experiment [6] and in [7] was “inactive” in each case. In addition, the Potency result in [8] is “inactive”. Also, in experiment [10], the call was inactive.
On to `CCCCC(CC)COC(=O)CC(C(=O)OCC(CC)CCCC)S(=O)(=O)O` (stereo not drawn), for which the Potency in [1] is 21.1 µM (active) and 15.5 µM (active); in [2], 47.1 µM (active) and 49 µM (active); in [9], 21.1 µM (active) and 43.6 µM (active). Besides, the Potency entry in experiment [4] and in experiment [5] was “inactive” each time.
With `NC(=Nc1ccccc1)Nc1ccccc1`, the Potency entry in experiment [1], in experiment [2], in experiment [3], in experiment [4], in experiment [5] and in [6] was “inactive” each time. Moreover, in [9], the Potency result was “inactive”.
Take `c1ccc2cc3c(ccc4ccccc43)cc2c1`: the Potency entry in [1], in [2], in experiment [3], in [4], in experiment [5] and in experiment [6] was “inactive” in each case. The Potency result in experiment [7], in experiment [8] and in experiment [9] was “inactive” throughout.
Take `O=Nc1ccc(Nc2ccccc2)cc1`: in experiment [2], the Potency result was “inactive”. Moreover, the compound was classed as inactive in experiment [10]. Further, the Potency was 19.4 µM (active) and 15.4 µM (active) in experiment [4]; 7.74 µM (active) and 10.9 µM (active) in experiment [5].
For `CC(C)CCCCCCc1ccc(O)cc1`, the Potency was 31.4 µM (active) and 38.9 µM (active) in experiment [1]; 39.6 µM (active) and 38.9 µM (active) in [2]; 35.3 µM (active) and 54.9 µM (active) in experiment [3]; 24.8 µM (active) in experiment [4]; 2.48 µM (active) in [5].
Turning to `CC(C)C(=O)c1c(C(C)C)nn2ccccc12`, the Potency entry in experiment [1], in experiment [3], in [4], in experiment [5], in experiment [6] and in experiment [7] was “inactive” in each case. Moreover, in experiment [9], the Potency result was “inactive”. The call in experiment [10] was inactive. The Potency in experiment [8] is 23.9 µM (active).
`O=C(O[C@@H]1Cc2c(O)cc(O)cc2O[C@@H]1c1cc(O)c(O)c(O)c1)c1cc(O)c(O)c(O)c1`: the Potency result in [1], in experiment [2], in [3], in experiment [4], in experiment [6] and in experiment [8] was “inactive” each time. Moreover, the Potency result in experiment [9] is “inactive”.
For `Cc1ccc(S(=O)(=O)Oc2ccc(N=Nc3ccc(-c4ccc(N=Nc5c(O)ccc6cc(S(=O)(=O)O)cc(S(=O)(=O)O)c56)c(C)c4)cc3C)cc2)cc1`, the Potency result in experiment [1], in experiment [2], in [3], in experiment [4], in experiment [8] and in [9] was “inactive” in each case.
Regarding `CC(=O)C1=C(C)[C@@H]2C[C@@]3(C1)[C@H](C)CC[C@H]3C2(C)C`, the Potency result in experiment [1], in experiment [2], in experiment [4], in [5], in [6] and in experiment [7] was “inactive” throughout. The Potency entry in [8] and in [9] was “inactive” in each case.
In the case of `CNCCC(Oc1ccc(C(F)(F)F)cc1)c1ccccc1` (stereo not drawn), the outcome in [10] was inactive. Moreover, the Potency result in experiment [3] and in experiment [4] was “inactive” in each case.
As for `Cc1ccc(-c2cc(C(F)(F)F)nn2-c2ccc(S(N)(=O)=O)cc2)cc1`, the Potency was 48.8 µM (active) in experiment [1]; 60.9 µM (active) and 54.5 µM (active) in [4]; 48.8 µM (active) and 21.9 µM (active) in experiment [9]. Also, the Potency result in [2] and in experiment [3] was “inactive” in each case. For the same compound, the outcome in [10] was inactive.
Consider `O=C(Nc1ccccc1SSc1ccccc1NC(=O)c1ccccc1)c1ccccc1`, for which the Potency entry in experiment [2], in experiment [3] and in experiment [6] was “inactive” in each case. The Potency in experiment [4] was 24.3 µM (active); in [5], 8.68 µM (active) and 17.2 µM (active); in experiment [9], 19.6 µM (active) and 21.9 µM (active).
With `Nc1nc(=S)c2[nH]cnc2[nH]1`, the Potency result in experiment [2], in experiment [3], in [6] and in experiment [7] was “inactive” each time. Besides, the Potency in experiment [5] is 26.6 µM (active) and inactive.

The values above are taken from PubChem BioAssay (Tox21).
